PubChem BioAssay (NCI)
The panel holds about 79,000 compounds, 15% with a hit somewhere; the sample as a whole holds those more often. Unmarked numbers belong to inactive results. The source made the active and inactive calls. Rule as the data show it: active = growth inhibition above about 70%; inactive = the rest.

Assays:
[1] = NCI Yeast Anticancer Drug Screen. Data for the rad50 strain (AID 155);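 also: 0% = growth of vehicle-only cultures of the same strain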; conditions: S. cerevisiae rad50 strain growth inhibition; at 50.0 µM; hits give high values
Outline: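 DNA repair mutant yeast, compound exposure, growth read-out; inhibition is taken relative to vehicle.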

[2] = NCI Yeast Anticancer Drug Screen. Data for the mec2-1 strain (AID 157); conditions: S. cerevisiae mec2-1 strain, at 50.0 µM, hits give high values
Outline: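 Each compound was tested on mec2-1 yeast, a strain altered in DNA damage repair or cell cycle control. Growth inhibition is reported relative to vehicle.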

[3] = NCI Yeast Anticancer Drug Screen. Data for the sgs1 mgt1 strain (AID 161);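 also: 0% = growth of cultures given vehicle only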; conditions: S. cerevisiae sgs1 mgt1 strain, at 50.0 µM, hits give high values
Outline: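 Inhibition of yeast growth, normalised to vehicle-treated controls, is reported for a strain bearing genetic alterations in DNA damage repair.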

[4] = NCI Yeast Anticancer Drug Screen. Data for the cln2 rad14 strain (AID 165);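 also: 0% = growth equal to vehicle treated cultures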; conditions: S. cerevisiae cln2 rad14 strain, at 50.0 µM, hits give high values
Outline: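 Test compounds were added to cln2 rad14 yeast cultures; inhibition of growth was then determined by comparison with vehicle treatment.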

[5] = NCI Yeast Anticancer Drug Screen. Data for the bub3 strain (AID 167); conditions: S. cerevisiae bub3 mutant strain, at 50.0 µM, hits give high values
Outline: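 In this screen, a yeast mutant lacking normal mitotic checkpoint function is challenged with compound. Relative growth versus vehicle gives the inhibition value.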

[6] = NCI Yeast Anticancer Drug Screen. Data for the mlh1 rad18 strain (AID 175); conditions: S. cerevisiae mlh1 rad18 strain growth inhibition; at 50.0 µM; hits give high values
Outline: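 Inhibition values reflect reduced growth of mutant yeast versus vehicle-treated controls following compound exposure; the mutations affect DNA damage repair.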

Row | SMILES | growth inhibition [1] | growth inhibition [2] | growth inhibition [3] | growth inhibition [4] | growth inhibition [5] | growth inhibition [6]
1 | Nc1cccc(S(=O)(=O)O)c1 | -27.1% | -10.8% | -36.2% | -37.1% | -13.8% | -5.2%
2 | O=C1C=C(Oc2ccccc2)C(=O)C=C1Oc1ccccc1 | -8.15% | -3.55% | -27.1% | -23.8% | 14.3% | -11.1%
3 | COC(=O)NC(Nc1ccc(Cl)cc1Cl)(C(F)(F)F)C(F)(F)F | 44.6% | 6.7% | 12.2% | 20.6% | 30.1% | 16.6%
4 | CCCCCCCCCSc1nc2ccc(N=Cc3ccccc3O)cc2s1 | -2.85% | -6.8% | -23.5% | -10.1% | 1.3% | -40.6%
5 | CCOCCOC(=O)c1ccc(C(N)=NC2CCCCC2)cc1 | 0.05% | -2.4% | 3.75% | -4.1% | 0.1% | -1.4%
6 | CCC1N(C)CCCN1C | 9.25% | -2.9% | 10.2% | 0.95% | 0.9% | 6.55%
7 | N#Cc1ccc(OCCCOc2ccccc2)cc1 | 4.2% | 47.5% | 20.8% | -2.7% | 37.4% | 4.5%
8 | CC1CN(C(=O)Cn2cnc([N+](=O)[O-])n2)CC(C)O1 (configuration not stated) | 7.65% | 14.2% | 2.75% | 65.2% | 29.8% | 12.7%
9 | COc1ccc(CC(N)C(N)=O)cc1 (configuration not stated) | -6.25% | -0.65% | -4% | -12% | -0.3% | 6.5%
10 | O=C(Nc1ccccc1Cl)Nc1cccc2ccccc12 | 15.2% | 1.3% | 17.8% | -1.6% | 4.55% | 8.65%
11 | Clc1cccc(NNc2cccc(Cl)c2)c1 | -11.5% | -16.8% | -13.8% | -66.2% | 7.25% | -25.9%
12 | O=C1COC(=O)/C1=C/c1ccccc1 | -0.4% | -7.85% | -4.75% | 2.3% | -15.8% | -1.05%
13 | CC(C)(C)/[N+]([O-])=C/C(c1ccccc1)C(/C=[N+](/[O-])C(C)(C)C)c1ccccc1 (configuration not stated) | -3.5% | -4.5% | -15.3% | 3.85% | -2.1% | -18.6%
14 | Cc1cc(=O)n(-c2ccc(-c3ccc(-n4c(C)c(C(=O)O)c(C)cc4=O)cc3)cc2)c(C)c1C(=O)O | -45% | 6.35% | 19.3% | 24.1% | -2.4% | 27.6%
15 | C#CC(C)OC(=O)Nc1ccccc1 (configuration not stated) | 28.6% | -22.2% | 3.4% | -3.95% | -7.65% | -8.3%
16 | CCOc1ccc(N=Cc2c3ccccc3nc3ccccc23)cc1 | -3.05% | 14.5% | -3.25% | 25.9% | 6.25% | -9%
17 | Oc1ccc(Br)cc1C(c1ccc2c(c1)OCO2)N1CCOCC1 (configuration not stated) | 8.65% | 14.3% | -7.8% | 14.4% | 1.45% | 15.5%
18 | O=C(Nc1ccc(F)cc1)C(=O)C(C(=O)c1ccccc1F)C1OC(=O)c2ccccc21 (configuration not stated) | 2.8% | -0.05% | -10.6% | 1.55% | -0.35% | 2.25%
19 | NC(=O)N/N=C1\CCc2ccccc2C1 | 12.8% | -12.3% | -25.8% | 22.4% | -42.3% | -2.8%
20 | CC(=O)C(C(C)=O)C(c1ccccn1)C(C(C)=O)C(C)=O | -6.7% | -0.65% | -4.05% | -0.65% | 6.8% | -6.45%
21 | Nc1c([N+](=O)[O-])cc(F)cc1C(F)(F)F | -5.5% | -17.6% | 3.6% | -14.9% | 5.4% | 6.7%

Row | SMILES | growth inhibition [1] | growth inhibition [2] | growth inhibition [3] | growth inhibition [4] | growth inhibition [5] | growth inhibition [6]
22 | Cc1cccc(C)c1NC(=O)N(Cc1ccccc1)Cc1ccccc1 | 1.65% | 15.2% | 20.6% | -2% | 36.7% | 30.6%
23 | COC(=O)c1cn2ccc3ccccc3c2c1C(=O)OC | -3.95% | 2.15% | 9% | -0.25% | -15.7% | 15.5%
24 | CNC(=O)C(C)Oc1ccc(OCC2CCCCC2)cc1 (configuration not stated) | -0.8% | -44.2% | -14.4% | -35.5% | -46.9% | -55.6%
25 | O=C(CN1CCCCC1)NC(=O)N/N=C\c1ccco1 | 0.1% | 3% | 6.1% | -59% | -0.15% | 13.8%
26 | Cc1cc2c(=O)c(C(=O)O)c[nH]c2cc1-n1cccc1 | 41.8% | 23.6% | 45% | 15.7% | 36.3% | 33.2%
27 | O=C1c2cc([N+](=O)[O-])cc3cc([N+](=O)[O-])cc(c23)C(=O)N1CCNCCNCCNCCN1C(=O)c2cc([N+](=O)[O-])cc3cc([N+](=O)[O-])cc(c23)C1=O | 85.1% (active) | 90.4% (active) | 91.5% (active) | 90.8% (active) | 89% (active) | 86.1% (active)
28 | CCCCCCCCCCCCCCCCCC(=O)O | -5.2% | -17.4% | 0.1% | -5.75% | -17.1% | 6.05%
29 | COc1ccc(CCNC(=O)Cc2ccccc2CCO)cc1OC | 13.9% | -6.85% | -29.5% | -3.75% | -43.9% | -20.1%
30 | COc1ccc(C2=C/C(=C/c3ccc(N(CCC#N)CCC#N)cc3)C(=O)O2)cc1 | -75.2% | -6.2% | -16.4% | -18.2% | -3.05% | -22.8%
31 | CS(=O)CCNC(=O)NS(=O)(=O)c1ccc(Cl)cc1 (configuration not stated) | -2% | -18.9% | -11.3% | -10.2% | 3.05% | -3.15%
32 | CC(C)(C#N)CCCCC(N)=O | -1.4% | -13.4% | -12.2% | -6.1% | -19.1% | -10.7%
33 | Cc1nc(C)c(C(=O)NNC(N)=S)cc1C(=O)NNC(N)=S | -10.2% | -16.6% | 0.95% | -5.6% | -27.6% | -8.9%
34 | C/[N+]([O-])=C/c1ncc([N+](=O)[O-])n1CCO | 4.05% | 5.9% | 7.95% | 25.1% | -3.5% | 25.6%
35 | OC(CI)C1OCOC2COCOC21 (configuration not stated) | -3.2% | 4.5% | 13.1% | -4% | 16.1% | -3.75%
36 | CCOC(=O)C(CC)(C(=O)OCC)C(C)CC (configuration not stated) | 11.3% | -1.65% | 15.1% | -5.9% | -7.55% | -1.25%
37 | CCC/C(=N/O)C(=O)OCC | -3.4% | 14.9% | 6.4% | 6.25% | 4.4% | -4.6%
38 | NCCCNCCCCN1CCOC1=O | 2.8% | 1.65% | -3.1% | -6.6% | -11.3% | -17.9%
39 | Cc1cc2c(=O)c3ccccc3[nH]c2c(C(N)=O)c1C | 39.5% | 7.8% | 1.75% | -6.9% | -10.5% | 15.3%
40 | COc1cccc(/C(CC(O)(C(F)(F)F)C(F)(F)F)=N\N(C)C)c1 | -30.6% | -9.9% | -8.7% | -38.2% | 1.5% | -25.2%
41 | COc1ccc(C(CC(=O)O)c2cc3c(cc2OC)OCO3)cc1 (configuration not stated) | -4% | -9.85% | 3.8% | 0.25% | 1.1% | -1.75%
42 | COc1ccccc1CCCO | -1.8% | 1.2% | 1.55% | 11.2% | 10.1% | -3.1%
